± gives the standard deviation of the averaged measurements.
Columns and labels:
[1] = tested on: Escherichia coli Nissle 1917; assay: area under OmniLog respiration curve over 48 h (OmniLog units x h); higher = more growth / nutrient utilisation; extreme values may be limits of the assay; settings: incubation: 48 h, 37 °C
[2] = tested on: Escherichia coli Nissle 1917; assay: DuctApe activity index of respiration/growth curve (0 no growth to 9 maximum) (index 0-9); higher = more growth / nutrient utilisation, active = 3 or more; extreme values may be limits of the assay; settings: incubation: 48 h, 37 °C
[3] = nutrient role: C-Source, carboxylic acid
[4] = nutrient role: C-Source, alcohol
[5] = nutrient role: C-Source, carbohydrate
[6] = nutrient role: sole phosphorus source (pyruvate carbon)
[7] = nutrient role: sole sulfur source (pyruvate carbon)
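For DuctApe activity index of respiration/growth curve (0 no growth to 9 maximum) in this document: biolog PM4 phosphorus and sulfur plates, tetrazolium violet dye reduction read in the OmniLog every 15 min, kinetic curves scored by DuctApe, each plate run in triplicate.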

CCC(=O)C(=O)O [a-Ketobutyric acid]
area under OmniLog respiration curve [1, 3]: 800 ± 760
DuctApe activity index [2, 3]: 1.67 (inactive)

O=C1O[C@H]([C@@H](O)CO)[C@@H](O)[C@@H]1O [L-Galactonic acid-g-Lactone]
area under OmniLog respiration curve [1, 3]: 10200 ± 640
DuctApe activity index [2, 3]: 9 (active)

CC(O)C(C)O (configuration not stated) [2,3-Butanediol]
area under OmniLog respiration curve [1, 4]: 20.2 ± 16
DuctApe activity index [2, 4]: 0 (inactive)

OC[C@@H](O)[C@@H](O)[C@H](O)[C@H](O)CO [D-Mannitol]
area under OmniLog respiration curve [1, 5]: 7850 ± 650
DuctApe activity index [2, 5]: 7.67 (active)

NC(Cc1ccc(OP(=O)(O)O)cc1)C(=O)O (stereo in doubt) [O-Phospho-D-Tyrosine]
area under OmniLog respiration curve [1, 6]: 9640 ± 360
DuctApe activity index [2, 6]: 9 (active)

O=C(O)COP(=O)(O)O [Phospho-Glycolic acid]
area under OmniLog respiration curve [1, 6]: 9060 ± 940
DuctApe activity index [2, 6]: 8.67 (active)

N[C@@H](COP(=O)(O)O)C(=O)O [O-Phospho-L-Serine]
area under OmniLog respiration curve [1, 6]: 8970 ± 510
DuctApe activity index [2, 6]: 8.67 (active)

N[C@@H](CS(=O)(=O)O)C(=O)O [L-Cysteic acid]
area under OmniLog respiration curve [1, 7]: 5920 ± 240
DuctApe activity index [2, 7]: 7 (active)

O=C(O)[C@H](O)[C@@H](O)[C@H](O)[C@H](O)CO [D-Gluconic acid]
area under OmniLog respiration curve [1, 3]: 10300 ± 700
DuctApe activity index [2, 3]: 9 (active)

O=C(O)CC(=O)O [Malonic acid]
area under OmniLog respiration curve [1, 3]: 4.72
DuctApe activity index [2, 3]: 0 (inactive)

Nc1nc2c(ncn2[C@@H]2O[C@H](CO)[C@@H](O)[C@H]2OP(=O)(O)O)c(=O)[nH]1 [Guanosine 2`-Monophosphate]
area under OmniLog respiration curve [1, 6]: 9820 ± 820
DuctApe activity index [2, 6]: 9 (active)
